Measurements taken from PubChem BioAssay (NCATS).
Records with an inconclusive call do not appear. A number with no mark means an inactive call. Active and inactive are the calls of the source. The call rests on the fitted dose curve; in most records, active means well fitted cell-killing curve with a large enough effect; inconclusive means small, poorly fitted or top-dose-only effect, or effect the other way; inactive means no such curve, though single readings can be large or run the other way.

Assay: Quantitative High-Throughput drug screen in 47 multiple myeloma cell lines against the NCATS MIPE library collection: RPMI8226_ATCC cell viability assay (AID 1919871); further: nearly all actives have a fitted effect of over 30% in size
Details: RPMI8226 myeloma viability, CellTiter-Glo ATP luminescence, 48 h; series mostly up to 45.8 µM; viability (% of control): at the top concentration
From the text: PI: Beverly A. Mock Ph.D.
Laboratory of Cancer Biology and Genetics,
Center for Cancer Research, National Cancer Institute,
National Institute of Health, Bethesda, Maryland
Drug resistance and disease progression are common in multiple myeloma (MM) patients, underscoring the need for new therapeutic combinations. […] We hypothesized that effective combinations would reduce MYC expression and enhance p16 activity. […] These preclinical data identify potentially useful drug combinations for evaluation in drug-resistant MM and reveal potential mechanisms of combined drug sensitivity.
Described herein is the primary MIPE qHTS used to cherrypick compounds. Validated compounds were then further tested for potential synergistic activiy.
[1] Peat TJ, Gaikwad SM, Dubois W, Gyabaah-Kessie N, Zhang S, Gorjifard S, Phyo Z, Andres M, Hughitt VK, Simpson RM, Miller MA, Girvin AT, Taylor A, Williams D, D'Antonio N, Zhang Y, Rajagopalan A, Flietner E, Wilson K, Zhang X, Shinn P, Klumpp-Thomas C, McKnight C, Itkin Z, Chen L, Kazandijian D, Zhang J, Michalowski AM, Simmons JK, Keats J, Thomas CJ, Mock BA. Drug combinations identified by high-throughput screening promote cell cycle transition and upregulate Smad pathways in myeloma. Cancer Lett. 2023 Aug 1;568:216284. doi: 10.1016/j.canlet.2023.216284. Epub 2023 Jun 24. PMID: 37356470; PMCID: PMC10408729.
SEQUENCE No. (e.g., 1, 2, 3, etc.); […] (e.g., Cells, Incubation, Reagent, etc.); VALUE and DESCRIPTION.
1; Cells; 5 uL; white, solid bottom 1536-well Greiner assay plate.
2; Compounds; 23 nL; Kalypsis pin tool (Wako USA) equipped with a 1536-well pin head to transfer to the assay plates.
3; Incubation; 48 hours; 37C incubation.
4; Reagent;5uL; CellTiter Glo (Promega).
5; Detector; 425V; Luminescence; Viewlux PerkinElmer.
NOTES (numbers refer to Sequence numbers above)
1. The cell-based screening methods employed in this study were like those previously published. Briefly, the corresponding myeloma cell lines were screened in 1,536-well plates with 500 cells, 5-uL per well for inhibition of cell viability (assessed by measuring ATP levels with CellTiterGlo).
2. NCATS MIPE 4.0 library of approved and investigational drugs were added using the Kalypsis pin tool. Wells treated with DMSO only for 100% viability and media only for 0% viability were used as controls.
3. The assay plates were covered and incubated for 48 hours in a 37C, 5% CO2 incubator with controlled humidity.
4. After 48 hours, CellTilter-GloTM luminescent substrate mix (Promega) reagent was added to the assay plate and plates we incubated for 5 min at room temperature.
5. Signal was measured as median relative luminescence units on a ViewLux (PerkinElmer) multiplate reader.
[1] Heske CM, Davis MI, Baumgart JT, Wilson K, Gormally MV, Chen L, Zhang X, Ceribelli M, Duveau DY, Guha R, Ferrer M, Arnaldez FI, Ji J, Tran HL, Zhang Y, Mendoza A, Helman LJ, Thomas CJ. Matrix Screen Identifies Synergistic Combination of PARP Inhibitors and Nicotinamide Phosphoribosyltransferase (NAMPT) Inhibitors in Ewing Sarcoma. Clin Cancer Res. 2017 Dec 1;23(23):7301-7311. doi: 10.1158/1078-0432.CCR-17-1121. Epub 2017 Sep 12. PMID: 28899971; PMCID: PMC6636827.
Potency means the concentration at half of the fitted maximal effect.

Row | SMILES | viability (% of control) | Potency
1 | COc1ccccc1N1CCN(CCN(C(=O)C2CCCCC2)c2ccccn2)CC1 | 111% | 
2 | CN(C)[C@@H](CCOc1cccc2ccccc12)c1ccccc1 |  | 16.6 µM (active)
3 | COc1ccc(C2(C#N)CCC(C(=O)O)CC2)cc1OC1CCCC1 (stereo not given) | 135% | 
4 | Nc1ccc(S(N)(=O)=O)cc1 | 125% | 
5 | Nc1ccn([C@@H]2O[C@H](CO)[C@@H](O)C2O)c(=O)n1 (stereo not given in full) | 108% | 
6 | c1ccc2[nH]c(-c3cscn3)nc2c1 | 116% | 
7 | CCN(CCO)CCCC(C)Nc1ccnc2cc(Cl)ccc12 (stereo not given) | 101% | 
8 | CCCc1cc(=O)[nH]c(=S)[nH]1 | 104% | 
9 | Oc1ccc(-c2nc(-c3ccc(F)cc3)c(-c3ccncc3)[nH]2)cc1 | 86.9% | 
10 | O=P(O)(O)C(O)(Cn1ccnc1)P(=O)(O)O | 118% [at 23.2 µM] | 
11 | Nc1cc(C(Cl)=C(Cl)Cl)c(S(N)(=O)=O)cc1S(N)(=O)=O | 114% | 
12 | C[Se]CCC(N)C(=O)O (stereo not given) | 86.1% [at 92.2 µM] | 
13 | Cc1ccc(Nc2nccc(N(C)c3ccc4c(C)n(C)nc4c3)n2)cc1S(N)(=O)=O |  | 14.8 µM (active)
14 | CN(C)CCc1c[nH]c2ccc(Cn3cncn3)cc12 | 117% | 
15 | Cc1cc(Cl)ccc1OCCCC(=O)NO | 100% | 
16 | CC1=C(C(=O)O)N2C(=O)[C@@H](NC(=O)[C@H](N)C3=CCC=CC3)[C@H]2SC1 | 125% | 
17 | CCOC(=O)c1c(C)n(C)c2ccc(O)cc12 | 102% | 
18 | CCOc1cc(CC(=O)N[C@@H](CC(C)C)c2ccccc2N2CCCCC2)ccc1C(=O)O | 141% | 
19 | O=Nc1c(-c2c(O)[nH]c3cc(Br)ccc23)[nH]c2ccccc12 |  | 18.7 µM (active)
20 | COc1cc2c(cc1OC)C1CC(=O)C(CC(C)C)CN1CC2 (stereo not given) |  | 5.9 µM (active)

Row | SMILES | viability (% of control) | Potency
21 | COc1cc(C(C)=O)ccc1OCCCN1CCC(c2noc3cc(F)ccc23)CC1 |  | 13.2 µM (active)
22 | Nc1ncn([C@H]2C[C@H](O)[C@@H](CO)O2)c(=O)n1 | 114% | 
23 | Nc1nc(OCc2ccccc2)c2[nH]cnc2n1 | 83.5% | 
24 | NS(=O)(=O)c1cc(C(=O)O)c(NCc2ccco2)cc1Cl | 87.8% | 
25 | CCOC(=O)C(C)Oc1cccc2c(=O)n(CC(=O)Nc3ccc4c(c3)OCCO4)ccc12 (stereo not given) | 104% | 
26 | O=C(CCc1ccc(O)cc1)c1c(O)cc(O)cc1O |  | 4.69 µM (active)
27 | Cc1nc2n(c(=O)c1CCN1CCC(c3noc4cc(F)ccc34)CC1)CCCC2 | 113% | 
28 | C=C(c1ccc(C(=O)O)cc1)c1cc2c(cc1C)C(C)(C)CCC2(C)C | 103% | 
29 | Cc1c(OCC(F)(F)F)ccnc1CS(=O)c1nc2ccccc2[nH]1 (stereo not given) | 104% | 
30 | Cc1cccc(C#Cc2ccccc2)n1 |  | 3.72 µM (active)
31 | Cc1nccn1CC1CCc2c(c3ccccc3n2C)C1=O (stereo not given) | 97.3% | 
32 | O=C(OC1C[C@H]2CC[C@@H](C1)[N+]21CCCC1)C(O)(c1ccccc1)c1ccccc1 (stereo not given in full) | 115% | 
33 | Cc1ccc(C)c(OCCCC(C)(C)C(=O)O)c1 | 108% | 
34 | COc1ccc2cc([C@H](C)C(=O)O)ccc2c1 | 106% | 
35 | NNc1nncc2ccccc12 | 96.5% | 
36 | O=c1ccc2ccc(O)c(O)c2o1 | 104% | 
37 | CCN(CC)CCOc1ccc(Nc2ncc3cc(-c4c(Cl)cccc4Cl)c(=O)n(C)c3n2)cc1 |  | 2.35 µM (active)
38 | COc1c(O)cc2c(c1O)[C@@H]1O[C@H](CO)[C@@H](O)[C@H](O)[C@H]1OC2=O | 114% | 
39 | Cc1cc2cc3c(C)cc(=O)oc3c(C)c2o1 |  | 20.9 µM (active)
40 | CC(C)[C@H](N)C(=O)OCCOCn1cnc2c(=O)[nH]c(N)nc21 | 111% | 
